What all share (assay): DAPPL (digital affinity profiling via proximity ligation, sequencing); 10 mM Tris-HCl pH 7.5, 50 mM NaCl, 1 mM DTT, 4% glycerol, room temperature, 30 min; GST-TFs on glutathione beads, 16-mer random dsDNA library, 0.1% formaldehyde crosslink after washing; high values mean tight binding
Assay [1] addresses T1, FEV (Homo sapiens, UniProt Q99581 1-238).
T1 sequence: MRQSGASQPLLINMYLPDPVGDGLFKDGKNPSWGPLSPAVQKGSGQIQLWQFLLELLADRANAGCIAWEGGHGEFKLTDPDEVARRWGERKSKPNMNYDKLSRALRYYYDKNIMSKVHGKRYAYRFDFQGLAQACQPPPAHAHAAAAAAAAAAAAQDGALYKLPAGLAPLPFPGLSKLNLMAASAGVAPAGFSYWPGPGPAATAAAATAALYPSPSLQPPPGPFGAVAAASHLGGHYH
The conditions noted are these: protein: recombinant; tags: N-terminal GST; dsDNA, one strand shown. The method, boiled down:
(§1)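 Binding signal is each hexamer's read frequency for a factor divided by its frequency in the tag-only sample. The factors were GST-fused human transcription factors from yeast, captured on glutathione beads, DNA-barcoded and pooled with that sample. Pools were incubated with 200 nmole of a random double-stranded 16-mer DNA library in Tris/NaCl/DTT/glycerol buffer at room temperature for 30 min, then washed, crosslinked with 0.1% formaldehyde, proximity-ligated with BsaI/T4 ligase (1 h, 37 °C), PCR-amplified and sequenced on an Illumina NextSeq500.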

Assay [2] concerns the target ETV5 (Homo sapiens, UniProt P41161 1-510). As to conditions: protein: recombinant; tags: N-terminal GST; dsDNA, one strand shown. The method, boiled down:
as §1

Assay [3] concerns the target HSF1 (Homo sapiens, UniProt Q00613 1-529). The conditions noted are these: protein: recombinant; tags: N-terminal GST; chain copies: 3; dsDNA, one strand shown. The procedure, abridged:
as §1

The target in assay [4] is T2, SPIC (Homo sapiens, UniProt Q8N5J4 1-248).
T2 sequence: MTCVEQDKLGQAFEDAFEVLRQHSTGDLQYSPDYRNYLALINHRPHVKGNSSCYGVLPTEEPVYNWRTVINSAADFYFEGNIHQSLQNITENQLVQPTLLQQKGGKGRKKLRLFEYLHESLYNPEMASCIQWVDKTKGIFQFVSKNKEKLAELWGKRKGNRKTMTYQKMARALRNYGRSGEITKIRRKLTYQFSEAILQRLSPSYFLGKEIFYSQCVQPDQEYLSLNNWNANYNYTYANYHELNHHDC
As to conditions: protein: recombinant; tags: N-terminal GST; dsDNA, one strand shown. The procedure, abridged:
as §1

The target of assay [5] is ELF4 (Homo sapiens, UniProt Q99607 1-663). The conditions noted are these: protein: recombinant; tags: N-terminal GST; dsDNA, one strand shown. The method, boiled down:
as §1

The target of assay [6] is T3, ELK4 (Homo sapiens, UniProt P28324-2 1-405).
T3 sequence: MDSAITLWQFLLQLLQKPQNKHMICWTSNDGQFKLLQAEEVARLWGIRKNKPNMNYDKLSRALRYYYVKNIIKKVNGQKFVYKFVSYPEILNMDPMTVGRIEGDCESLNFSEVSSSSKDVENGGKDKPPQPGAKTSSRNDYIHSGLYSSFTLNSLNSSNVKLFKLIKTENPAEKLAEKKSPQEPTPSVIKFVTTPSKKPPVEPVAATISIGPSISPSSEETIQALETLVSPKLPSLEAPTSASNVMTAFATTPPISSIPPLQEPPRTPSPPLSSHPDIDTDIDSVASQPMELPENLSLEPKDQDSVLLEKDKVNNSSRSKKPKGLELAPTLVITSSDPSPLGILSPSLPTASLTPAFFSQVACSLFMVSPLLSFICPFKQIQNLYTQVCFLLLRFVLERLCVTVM
The conditions noted are these: protein: recombinant; tags: N-terminal GST; dsDNA, one strand shown. The method, boiled down: as §1

In assay [7] the target is T4, ETV2 (Homo sapiens, UniProt O00321 1-342).
T4 sequence: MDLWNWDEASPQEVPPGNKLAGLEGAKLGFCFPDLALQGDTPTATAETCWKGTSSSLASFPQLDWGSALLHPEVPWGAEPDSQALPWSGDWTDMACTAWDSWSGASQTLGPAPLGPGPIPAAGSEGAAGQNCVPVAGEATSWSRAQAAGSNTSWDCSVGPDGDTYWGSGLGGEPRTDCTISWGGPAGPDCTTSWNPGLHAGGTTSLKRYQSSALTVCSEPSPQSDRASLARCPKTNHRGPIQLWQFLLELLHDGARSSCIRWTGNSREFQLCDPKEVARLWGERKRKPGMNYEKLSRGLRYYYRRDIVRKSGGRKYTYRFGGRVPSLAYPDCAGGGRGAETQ
The conditions noted are these: protein: recombinant; tags: N-terminal GST; dsDNA, one strand shown. The method, boiled down: as §1

Assay [8] concerns the target T5, ELF3 (Homo sapiens, UniProt P78545 1-371).
T5 sequence: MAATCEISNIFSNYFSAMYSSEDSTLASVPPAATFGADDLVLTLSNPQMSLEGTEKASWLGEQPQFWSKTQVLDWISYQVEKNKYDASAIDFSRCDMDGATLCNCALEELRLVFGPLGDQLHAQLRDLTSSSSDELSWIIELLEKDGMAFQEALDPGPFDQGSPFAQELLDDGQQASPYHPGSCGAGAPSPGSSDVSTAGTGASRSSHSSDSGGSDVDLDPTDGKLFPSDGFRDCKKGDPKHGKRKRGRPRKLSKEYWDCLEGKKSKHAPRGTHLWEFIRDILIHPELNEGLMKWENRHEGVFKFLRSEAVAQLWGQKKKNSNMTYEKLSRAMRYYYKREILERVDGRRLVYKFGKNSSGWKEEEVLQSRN
The conditions noted are these: protein: recombinant; tags: N-terminal GST; dsDNA, one strand shown. The method, boiled down:
as §1

Assay [9] has as its target CRX (Homo sapiens, UniProt O43186 1-299). As to conditions: protein: recombinant; tags: N-terminal GST; dsDNA, one strand shown. The procedure, abridged:
as §1

Assay [10] addresses ETV1 (Homo sapiens, UniProt P50549 1-477). The conditions noted are these: protein: recombinant; tags: N-terminal GST; dsDNA, one strand shown. The method, boiled down: as §1
For assay [11], the target named is T6, ERF (Homo sapiens, UniProt P50548 1-548).
T6 sequence: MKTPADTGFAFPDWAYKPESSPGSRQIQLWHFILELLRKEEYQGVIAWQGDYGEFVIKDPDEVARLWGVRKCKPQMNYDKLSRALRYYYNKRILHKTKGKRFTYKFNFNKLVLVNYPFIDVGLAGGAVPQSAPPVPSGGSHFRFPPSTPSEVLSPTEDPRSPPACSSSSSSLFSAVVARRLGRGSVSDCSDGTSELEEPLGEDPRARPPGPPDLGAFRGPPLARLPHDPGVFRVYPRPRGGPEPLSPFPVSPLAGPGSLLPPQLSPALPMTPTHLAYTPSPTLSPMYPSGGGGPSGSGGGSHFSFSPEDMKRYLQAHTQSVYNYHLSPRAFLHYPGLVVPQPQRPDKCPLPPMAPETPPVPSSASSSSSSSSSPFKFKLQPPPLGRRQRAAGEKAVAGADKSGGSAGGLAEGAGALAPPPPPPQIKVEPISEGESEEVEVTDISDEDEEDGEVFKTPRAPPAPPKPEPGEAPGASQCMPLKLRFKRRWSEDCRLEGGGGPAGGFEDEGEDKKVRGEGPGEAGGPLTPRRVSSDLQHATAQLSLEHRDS
As to conditions: protein: recombinant; tags: N-terminal GST; dsDNA, one strand shown. The procedure, abridged:
as §1

Assay [12] concerns the target T7, ETV3L (Homo sapiens, UniProt Q6ZN32 1-361).
T7 sequence: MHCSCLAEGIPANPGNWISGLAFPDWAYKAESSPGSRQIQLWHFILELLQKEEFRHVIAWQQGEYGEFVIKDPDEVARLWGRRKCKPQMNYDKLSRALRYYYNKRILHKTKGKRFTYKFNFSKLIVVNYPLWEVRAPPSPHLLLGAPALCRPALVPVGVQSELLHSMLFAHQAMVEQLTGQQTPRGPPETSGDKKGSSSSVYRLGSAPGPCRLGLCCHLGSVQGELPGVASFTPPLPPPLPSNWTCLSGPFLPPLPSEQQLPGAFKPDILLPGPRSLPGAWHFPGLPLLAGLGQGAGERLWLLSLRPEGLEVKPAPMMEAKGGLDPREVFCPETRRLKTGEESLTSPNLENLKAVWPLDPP
As to conditions: protein: recombinant; tags: N-terminal GST; dsDNA, one strand shown. The method, boiled down: as §1

Assay [13] deals with T8, ETS2 (Homo sapiens, UniProt P15036 1-469).
T8 sequence: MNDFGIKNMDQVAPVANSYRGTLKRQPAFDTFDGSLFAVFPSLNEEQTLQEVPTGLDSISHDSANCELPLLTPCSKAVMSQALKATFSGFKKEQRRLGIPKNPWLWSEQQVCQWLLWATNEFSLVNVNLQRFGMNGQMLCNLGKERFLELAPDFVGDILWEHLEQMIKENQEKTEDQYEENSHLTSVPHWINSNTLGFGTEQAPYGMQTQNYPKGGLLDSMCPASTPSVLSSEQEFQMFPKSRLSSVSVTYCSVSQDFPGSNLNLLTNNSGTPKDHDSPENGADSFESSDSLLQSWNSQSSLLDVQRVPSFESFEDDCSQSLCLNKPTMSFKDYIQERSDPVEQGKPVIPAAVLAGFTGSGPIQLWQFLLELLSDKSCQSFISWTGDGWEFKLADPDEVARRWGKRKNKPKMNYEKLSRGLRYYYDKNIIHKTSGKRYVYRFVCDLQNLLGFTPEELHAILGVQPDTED
As to conditions: protein: recombinant; tags: N-terminal GST; dsDNA, one strand shown. The procedure, abridged: as §1

Assay [14] concerns the target T9, SPDEF (Homo sapiens, UniProt O95238 1-335).
T9 sequence: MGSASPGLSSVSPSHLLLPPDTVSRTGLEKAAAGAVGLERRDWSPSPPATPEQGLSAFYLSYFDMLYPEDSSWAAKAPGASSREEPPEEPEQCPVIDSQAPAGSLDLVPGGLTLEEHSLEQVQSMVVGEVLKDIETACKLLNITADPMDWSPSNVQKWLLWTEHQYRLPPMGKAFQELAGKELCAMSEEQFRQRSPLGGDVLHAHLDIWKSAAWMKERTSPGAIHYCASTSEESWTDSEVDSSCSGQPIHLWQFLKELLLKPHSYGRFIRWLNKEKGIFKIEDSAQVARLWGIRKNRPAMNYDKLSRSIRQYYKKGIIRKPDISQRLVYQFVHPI
The conditions noted are these: protein: recombinant; tags: N-terminal GST; dsDNA, one strand shown. The procedure, abridged:
as §1

The target in assay [15] is T10, ETV7 (Homo sapiens, UniProt Q9Y603 1-341).
T10 sequence: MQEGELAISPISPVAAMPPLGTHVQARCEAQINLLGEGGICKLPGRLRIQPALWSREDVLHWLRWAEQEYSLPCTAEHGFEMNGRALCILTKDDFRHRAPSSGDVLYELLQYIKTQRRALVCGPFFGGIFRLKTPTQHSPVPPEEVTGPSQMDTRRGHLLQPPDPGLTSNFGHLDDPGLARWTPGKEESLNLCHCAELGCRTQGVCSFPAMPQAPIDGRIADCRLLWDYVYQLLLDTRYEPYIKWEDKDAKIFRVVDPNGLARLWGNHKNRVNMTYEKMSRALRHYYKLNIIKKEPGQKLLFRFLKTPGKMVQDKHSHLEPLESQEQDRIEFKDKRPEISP
As to conditions: protein: recombinant; tags: N-terminal GST; dsDNA, one strand shown. The procedure, abridged: as §1

Assay [16] has as its target T11, ELF5 (Homo sapiens, UniProt Q9UKW6-2 1-255).
T11 sequence: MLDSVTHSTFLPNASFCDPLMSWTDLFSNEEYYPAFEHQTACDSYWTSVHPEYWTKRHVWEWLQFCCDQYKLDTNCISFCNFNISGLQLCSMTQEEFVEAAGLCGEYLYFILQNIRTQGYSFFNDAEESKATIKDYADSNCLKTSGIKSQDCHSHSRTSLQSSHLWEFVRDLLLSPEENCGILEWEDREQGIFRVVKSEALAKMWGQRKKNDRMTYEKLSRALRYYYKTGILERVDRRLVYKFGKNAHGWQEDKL
As to conditions: protein: recombinant; tags: N-terminal GST; dsDNA, one strand shown. The procedure, abridged:
as §1

In assay [17] the target is T12, ETV3 (Homo sapiens, UniProt P41162-2 1-143).
T12 sequence: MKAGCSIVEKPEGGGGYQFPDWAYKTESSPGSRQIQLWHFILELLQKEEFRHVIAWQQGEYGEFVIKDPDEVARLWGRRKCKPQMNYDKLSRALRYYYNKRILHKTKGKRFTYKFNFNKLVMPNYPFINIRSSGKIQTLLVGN
The conditions noted are these: protein: recombinant; tags: N-terminal GST; dsDNA, one strand shown. The method, boiled down:
as §1

In assay [18] the target is ETV6 (Homo sapiens, UniProt P41212 1-452). As to conditions: protein: recombinant; tags: N-terminal GST; dsDNA, one strand shown. The method, boiled down:
as §1

Sequence of CRX (O43186 whole entry): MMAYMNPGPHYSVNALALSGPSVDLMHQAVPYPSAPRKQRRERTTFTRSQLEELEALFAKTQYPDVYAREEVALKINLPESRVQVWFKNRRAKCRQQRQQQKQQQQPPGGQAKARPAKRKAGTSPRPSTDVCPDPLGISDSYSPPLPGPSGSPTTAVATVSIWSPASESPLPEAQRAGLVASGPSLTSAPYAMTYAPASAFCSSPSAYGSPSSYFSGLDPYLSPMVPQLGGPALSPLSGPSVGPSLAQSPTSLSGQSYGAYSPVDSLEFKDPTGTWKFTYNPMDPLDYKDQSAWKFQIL
Sequence of ETV6 (P41212 whole entry): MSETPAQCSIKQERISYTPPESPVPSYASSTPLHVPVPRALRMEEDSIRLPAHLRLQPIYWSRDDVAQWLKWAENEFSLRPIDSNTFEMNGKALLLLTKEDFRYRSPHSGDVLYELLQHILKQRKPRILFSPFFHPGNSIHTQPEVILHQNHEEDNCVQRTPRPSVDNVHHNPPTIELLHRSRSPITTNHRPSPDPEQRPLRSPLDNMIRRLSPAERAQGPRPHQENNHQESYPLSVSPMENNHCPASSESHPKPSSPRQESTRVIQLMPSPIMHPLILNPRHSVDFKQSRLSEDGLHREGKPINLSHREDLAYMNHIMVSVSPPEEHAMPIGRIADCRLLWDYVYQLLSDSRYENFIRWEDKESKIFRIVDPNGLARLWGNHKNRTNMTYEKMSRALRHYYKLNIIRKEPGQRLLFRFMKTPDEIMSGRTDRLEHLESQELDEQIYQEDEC
Sequence of HSF1 (Q00613 whole entry): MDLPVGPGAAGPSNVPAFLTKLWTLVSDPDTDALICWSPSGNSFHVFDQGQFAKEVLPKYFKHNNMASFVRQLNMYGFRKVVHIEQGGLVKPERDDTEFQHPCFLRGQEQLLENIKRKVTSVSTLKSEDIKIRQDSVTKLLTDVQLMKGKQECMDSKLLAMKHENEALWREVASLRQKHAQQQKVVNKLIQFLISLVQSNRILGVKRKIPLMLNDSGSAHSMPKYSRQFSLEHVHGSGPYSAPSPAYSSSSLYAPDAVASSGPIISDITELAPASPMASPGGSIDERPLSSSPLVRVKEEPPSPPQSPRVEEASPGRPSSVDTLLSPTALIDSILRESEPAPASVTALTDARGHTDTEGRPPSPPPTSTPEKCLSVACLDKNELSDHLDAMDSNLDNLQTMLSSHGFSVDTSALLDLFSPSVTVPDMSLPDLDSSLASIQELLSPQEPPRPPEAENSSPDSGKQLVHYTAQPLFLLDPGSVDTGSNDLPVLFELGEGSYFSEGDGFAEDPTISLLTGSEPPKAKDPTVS
Sequence of ETV1 (P50549 whole entry): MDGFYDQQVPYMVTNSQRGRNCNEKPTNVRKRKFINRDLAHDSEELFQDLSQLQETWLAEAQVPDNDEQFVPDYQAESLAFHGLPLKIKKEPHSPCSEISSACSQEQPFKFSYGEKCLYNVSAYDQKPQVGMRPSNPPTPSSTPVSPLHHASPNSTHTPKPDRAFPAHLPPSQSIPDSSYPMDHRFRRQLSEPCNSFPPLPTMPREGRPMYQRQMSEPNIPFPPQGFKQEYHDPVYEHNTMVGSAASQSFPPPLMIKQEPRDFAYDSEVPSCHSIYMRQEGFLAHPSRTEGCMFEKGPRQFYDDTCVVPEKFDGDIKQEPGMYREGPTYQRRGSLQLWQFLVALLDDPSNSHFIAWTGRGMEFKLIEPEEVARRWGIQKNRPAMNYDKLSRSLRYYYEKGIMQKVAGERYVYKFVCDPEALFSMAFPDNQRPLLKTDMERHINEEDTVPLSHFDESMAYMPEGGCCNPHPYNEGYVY
Sequence of ELF4 (Q99607 whole entry): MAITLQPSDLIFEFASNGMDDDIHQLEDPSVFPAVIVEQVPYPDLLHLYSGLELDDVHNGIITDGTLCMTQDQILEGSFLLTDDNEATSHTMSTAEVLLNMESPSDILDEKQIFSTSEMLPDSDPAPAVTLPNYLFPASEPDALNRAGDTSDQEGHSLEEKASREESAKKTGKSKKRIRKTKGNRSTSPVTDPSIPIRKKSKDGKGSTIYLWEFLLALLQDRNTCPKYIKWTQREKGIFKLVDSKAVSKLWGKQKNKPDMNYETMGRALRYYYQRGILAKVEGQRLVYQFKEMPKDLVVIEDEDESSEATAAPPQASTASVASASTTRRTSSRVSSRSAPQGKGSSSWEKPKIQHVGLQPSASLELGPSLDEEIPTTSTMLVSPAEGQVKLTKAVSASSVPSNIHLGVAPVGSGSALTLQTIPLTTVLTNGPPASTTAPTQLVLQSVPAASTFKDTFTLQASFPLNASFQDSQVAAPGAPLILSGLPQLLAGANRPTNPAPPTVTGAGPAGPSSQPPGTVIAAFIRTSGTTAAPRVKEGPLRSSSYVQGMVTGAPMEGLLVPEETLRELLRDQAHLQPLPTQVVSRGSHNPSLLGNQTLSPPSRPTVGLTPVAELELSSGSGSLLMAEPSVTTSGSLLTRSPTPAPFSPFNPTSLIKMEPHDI
Sequence of ETV5 (P41161 whole entry): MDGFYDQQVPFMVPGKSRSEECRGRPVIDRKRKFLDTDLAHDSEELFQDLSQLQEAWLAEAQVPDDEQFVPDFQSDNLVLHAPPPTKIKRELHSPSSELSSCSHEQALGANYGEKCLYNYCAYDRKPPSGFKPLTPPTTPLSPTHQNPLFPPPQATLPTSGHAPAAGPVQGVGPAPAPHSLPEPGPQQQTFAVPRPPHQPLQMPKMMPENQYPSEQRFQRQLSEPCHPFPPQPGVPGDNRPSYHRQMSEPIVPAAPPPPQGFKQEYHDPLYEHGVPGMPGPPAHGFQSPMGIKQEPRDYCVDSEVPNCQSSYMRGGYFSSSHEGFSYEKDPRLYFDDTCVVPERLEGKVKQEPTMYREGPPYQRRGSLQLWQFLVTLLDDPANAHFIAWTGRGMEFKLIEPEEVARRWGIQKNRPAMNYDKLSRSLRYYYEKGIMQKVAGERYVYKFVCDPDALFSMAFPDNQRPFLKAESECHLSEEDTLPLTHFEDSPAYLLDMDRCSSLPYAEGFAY

CCTTAG: the binding signal in [1] was 1.28 fold enrichment (6-mer frequency, TF over GST control); in assay [2] it was 1.18 fold enrichment (6-mer frequency, TF over GST control); in assay [3] it was 1.2 fold enrichment (6-mer frequency, TF over GST control); in [4] it was 1.36 fold enrichment (6-mer frequency, TF over GST control); in assay [5], 1.34 fold enrichment (6-mer frequency, TF over GST control); in assay [6] it was 1.34 fold enrichment (6-mer frequency, TF over GST control). The binding signal in assay [7] was 1.32 fold enrichment (6-mer frequency, TF over GST control); in assay [8], 1.05 fold enrichment (6-mer frequency, TF over GST control); in [9], 1.28 fold enrichment (6-mer frequency, TF over GST control); in assay [10], 1.22 fold enrichment (6-mer frequency, TF over GST control); in assay [11], 1.22 fold enrichment (6-mer frequency, TF over GST control); in assay [12], 1.26 fold enrichment (6-mer frequency, TF over GST control). The binding signal in [13] is 1.27 fold enrichment (6-mer frequency, TF over GST control); in [14] it was 1.24 fold enrichment (6-mer frequency, TF over GST control); in assay [15] it was 1.21 fold enrichment (6-mer frequency, TF over GST control); in assay [16], 1.29 fold enrichment (6-mer frequency, TF over GST control); in assay [17], 1.27 fold enrichment (6-mer frequency, TF over GST control); in assay [18] it was 1.23 fold enrichment (6-mer frequency, TF over GST control).

The record behind these values is article PMC7862700, “An all-to-all approach to the identification of sequence-specific readers for epigenetic DNA modifications on cytosine”.
